According to PubChem BioAssay AID624351 (Southern Research Specialized Biocontainment Screening …, 2012):
Screen size: about 2,400 compounds; about 1,400 (58%) were called active.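 Rule for the calls: active = inhibition of 30% or more at any tested dose; inconclusive = primary hits over the limit that were never retested; inactive = the rest.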 So high a share suggests a set chosen from earlier hits. The list shows a part of the results.

Test: coupled detection enzyme interference, dose response, artefact control for MgcRacGAP inhibitor project, biochemical, coupled enzyme counter-screen (AID 624351);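 note: signal is the ADP detection kit reading of free GDP without any GAP enzyme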;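 for inhibition: 0% = median positive control wells and 100% = median negative control wells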
Details: ADP Hunter coupled enzyme counter-screen, fluorescence, no MgcRacGAP; series mostly up to 80 µM

Row | SMILES | IC50 | inhibition
1 | Nc1ccc(O)c([N+](=O)[O-])c1 | 43.9 µM (active) | 
2 | Oc1cc(O)cc(-c2cc3ccc(O)cc3o2)c1 | 25 µM (active) | 
3 | Cn1c(N=Nc2ccc(N3CCOCC3)cc2)[n+](C)c2ccccc21 | 58.3 µM (active) | 
4 | Oc1ccc(/C=N/NC(=S)NCC2CCCO2)cc1 (stereo not given) | 28.5 µM (active) | 
5 | CC(NS(=O)(=O)c1ccc(Cl)cc1)C(=O)OCC(=O)Nc1ccc(N(C)C)cc1 (stereo not given) | 70.6 µM (active) | 
6 | Cc1ccsc1/C=N/Nc1nc2ccccc2[nH]1 | 26 µM (active) | 
7 | CCOc1cc(/C=C(\C#N)C(=O)NCc2cccnc2)ccc1O | 45.3 µM (active) | 
8 | COc1ccc(NS(=O)(=O)c2cccc(C(=O)NN=Cc3ccc(O)c(OC)c3)c2)cc1 | inactive | 
9 | CCN(CC)S(=O)(=O)c1ccc(N/N=C/c2ccc(O)cc2O)nc1 | 29.4 µM (active) | 
10 | CCN1CCN(CCOc2cccc(Oc3ccccc3)c2)CC1 | inactive | 
11 | COc1ccccc1-n1c(=O)c2c3c(sc2n2c(=S)[nH]nc12)CCC3 | 44.9 µM (active) | 
12 | Cc1ccc(NC(=O)C2=C(c3ccccc3)S(=O)(=O)CCS2(=O)=O)cc1 | inactive | 
13 | Brc1ccccc1OCCCCCN1CCOCC1 | inactive | 
14 | Nc1cccc2c(O)cc(S(=O)(=O)O)cc12 | inactive | 
15 | Oc1ccc(Nc2ncnc3c2oc2ccccc23)cc1 | 20 µM (active) | 
16 | CCn1c(C)nc2cc(C(=O)N/N=C/c3ccc(O)cc3)ccc21 | 81.6 µM (active) | 
17 | COc1ccc(OC(=O)C2CC(=O)N(c3ccc(C)cc3)C2)cc1 (stereo not given) | inactive | 
18 | N#CC(C#N)=C1C=CC=CN1/C(=C\c1ccco1)C(=O)c1ccc(Cl)cc1 | inactive | 
19 | Oc1ccc(Br)cc1C=Nc1ccc2c3c(cccc13)CC2 | 79.9 µM (active) | 
20 | CCCCn1c(=S)[nH]c2c(=O)n(C)c(=O)n(C)c21 | 15.6 µM (active) | 
21 | CCn1c(=O)n(CC)c2cc(N3CCCC3)c(NC(=O)c3cccc(Cl)c3)cc21 | inactive | 
22 | CCc1nnc(N/N=C/c2cc(Br)c(O)cc2O)n1N | 72.7 µM (active) | 
23 | C=C1c2c(Cl)ccc(O)c2C(O)=C2C(=O)[C@]3(O)C(O)=C(C(N)=O)C(=O)[C@@H](N(C)C)[C@@H]3[C@@H](O)C12 (stereo not given in full) | inactive | 
24 | Oc1ccc(N=Cc2cc(Br)c(N3CCOCC3)o2)cc1 | 64.7 µM (active) | 

Row | SMILES | IC50 | inhibition
25 | CCN(CC)CCNc1ccc(C)c2sc3ccc(O)cc3c(=O)c12 | 33.2 µM (active) | 
26 | CCOc1cc(N2CCOCC2)c(OCC)cc1NCC(=O)N1CCN(Cc2ccccc2)CC1 | inactive | 
27 | COc1cc(/C=C/C(=O)OCC(=O)NCc2ccc(F)cc2)ccc1O | 40 µM (active) | 
28 | S=c1[nH]nc2ccccn12 | 24 µM (active) | 
29 | COc1ccc(CN2CCC(N3CC(C)OC(C)C3)CC2)c(OC)c1OC (stereo not given) | inactive | 
30 | CCN(CC)c1ccc(/C=N/N2CCN(Cc3ccccc3)CC2)cc1 | 75.1 µM (active) | 
31 | CN1CCN(C(=O)c2sc(=S)n(-c3ccccc3)c2N)CC1 | inactive | 
32 | COc1ccc(CNCC(=O)Nc2ccccc2-n2cccc2)cc1 | inactive | 
33 | CCCCN(CC)CCNC(=O)c1cc2c(-c3ccc(Cl)cc3)nn(C)c2s1 | inactive | 
34 | COC(=O)c1[nH]c2ccc(C)cc2c1NC(=O)Oc1ccccc1 | inactive | 
35 | Cc1c(NC(=S)N/N=C/c2ccc(O)cc2)c(=O)n(-c2ccccc2)n1C | 68.4 µM (active) | 
36 | N/C(=N\OC(=O)N1c2ccccc2Sc2ccccc21)c1ccccc1 | inactive | 
37 | C=CCn1c(SCC(C)=O)nnc1-c1cc(-c2ccccc2)sc1N | 50.1 µM (active) | 
38 | CCOC(=O)c1[nH]c2cc(OC)c(OC)cc2c1N | 31.3 µM (active) | 
39 | Cc1ccc(S(=O)(=O)/N=S(/c2ccccc2)C(C)C)cc1 (stereo not given) | inactive | 
40 | Oc1ccccc1/C=N/n1c(-c2ccccc2)n[nH]c1=S | 71.4 µM (active) | 
41 | Cc1cccc(/C(N)=N/OC(=O)N2c3ccccc3Sc3ccccc32)c1 | inactive | 
42 | CC(=O)c1c(C)c(C)c2n1CCn1c(C)ccc1-2 | 44.7 µM (active) | 
43 | COc1cccc(/C=N/n2c(-c3n[nH]c4c3CCC4)n[nH]c2=S)c1O | 54.6 µM (active) | 
44 | COc1cc(/C=N/Nc2nncn2/N=C/c2ccc(O)c(OC)c2)ccc1O | 39 µM (active) | 
45 | CC1(C)OC(=O)C(=Cc2ccc(-c3ccc(S(N)(=O)=O)cc3)o2)C(=O)O1 | inactive | 
46 | CC(=O)N1CCN(c2ccc(NCc3cccs3)cc2)CC1 | 14.7 µM (active) | 
47 | O=C1NC(=S)S/C1=C1\Sc2ccccc2N1CCCS(=O)(=O)O | inactive | 
48 | Cc1ccc(NC(=O)CN(C)C2CCCCC2)cc1Br | inactive | 

Row | SMILES | IC50 | inhibition
49 | COc1ccc(NCc2nnc(SCC(=O)Nc3ccccc3OC)o2)cc1 | inactive | 
50 | CCCS(=O)(=O)N1CCN(CC2CC3C=CC2C3)CC1 (stereo not given) | inactive | 
51 | CCN(CC)CCOc1ccc2c(c1)C(=NNC(=O)c1ccccn1)c1cc(OCCN(CC)CC)ccc1-2 | inactive | 
52 | CN(C)/N=C/c1ccc(OC(=O)c2cccc([N+](=O)[O-])c2)cc1 | inactive | 
53 | Cc1ccc(S(=O)(=O)Oc2ccc(/C=C3\C(=N)N4N=C(S(C)(=O)=O)SC4=NC3=O)cc2)cc1 | inactive | 
54 | Cc1ccc(NC(=O)CNCC(c2ccccc2)N(C)C)cc1F (stereo not given) | inactive | 
55 | Cc1ccc(SCCN2CCN(Cc3ccccc3)CC2)cc1 | inactive | 
56 | Brc1ccc(OCCCN2CCOCC2)cc1 | inactive | 
57 | Cc1cc(N)c2cc(NC(=O)/C=C/c3ccccc3Cl)ccc2n1 | inactive | 
58 | CCC1(c2ccccc2)NC(=O)N(CC(=O)Nc2ccc(N3CCCC3)cc2C)C1=O (stereo not given) | inactive | 
59 | COc1ccc2c(C)cc3n[nH]c(=S)n3c2c1 | 15.8 µM (active) | 
60 | CC(=O)OCCNc1cc(N2CCN(C)CC2)c2noc3c2c1C(=O)c1ccccc1-3 |  | -4.34% [at 10 µM] (inactive)
61 | COc1cc(C2NC(=O)C(C#N)=C(S)N2c2ccc(C)cc2)ccc1OC(C)C (stereo not given) | inactive | 
62 | CN1CCCN(Cc2ccccc2C(F)(F)F)CC1 | inactive | 
63 | Cc1ccccc1OCCN1CCCC1 | inactive | 
64 | N#C/C(=C/c1ccc(N2CCCCCC2)o1)c1ccc(Cl)cc1 | inactive | 
65 | COc1cc(C(C)=NNC(=O)c2ccncc2)ccc1O | 36.8 µM (active) | 
66 | COc1cc(/C=N/NC(=O)c2ccccc2)ccc1O | 29.6 µM (active) | 
67 | COc1cc(/C=N/NC(=O)C(C)n2nnc3ccccc32)ccc1O (stereo not given) | 23.6 µM (active) | 
68 | CN(CCOc1ccc(Cl)c(Cl)c1)Cc1ccccc1 | inactive | 
69 | O=C(c1ccc(OCCN2CCCCC2)cc1)c1c(-c2ccc(O)cc2)sc2cc(O)ccc12 | 31.6 µM (active) | 
70 | C/C(=N\NC(=O)CSc1nc2ccccc2o1)c1ccc(O)cc1 | 68.9 µM (active) | 
